Assay results taken from PubChem BioAssay (EPA / NIEHS).
Results filed as inconclusive are left out. Active and inactive are the calls of the source. The calls were made as follows: active = hit-call score of the fitted dose curve at least 0.9, where 1 is the maximum; inconclusive = response in the unintended direction; inactive = score below 0.9.

How the values were obtained:
[1] = target: Neuropeptide Y receptor type 2 (Homo sapiens) (UniProt P49146); experiment: NVS_GPCR_hNPY2: NovaScreen (NVS) G Protein-Coupled Receptor Assay for human Neuropeptide Receptor Y2 (NPY2) (AID 2283277)
Outline: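 Radioligand binding on membranes extracted from SK-N-MC cells, cell-free, read 1 h after dosing by filter-based scintillation counting. Loss of signal vs DMSO. Primary screen in duplicate at 25 uM; actives followed up in concentration-response up to 50 uM.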

[2] = target: human Purinergic Receptor P2Y, P2RY1 (gene 5028) (UniProt P47900); experiment: NVS_GPCR_hPY2: NovaScreen (NVS) G Protein-Coupled Receptor Assay for human Purinergic Receptor P2Y (AID 2283281)
Method: (§1) NVS_GPCR_hPY2 is a biochemical, single-readout assay that uses extracted gene-proteins from U937 in a cell-free assay. Measurements were taken 1 hour after chemical dosing in a 48-well plate.NVS_GPCR_hPY2 is one of one assay component(s) measured or calculated from the NVS_GPCR_hPY2 assay. It is designed to make measurements of radioligand binding, a form of binding reporter, as detected with scintillation counting signals by Filter-based radiodetection technology.Data from the assay component NVS_GPCR_hPY2 was analyzed into 1 assay endpoint. This assay endpoint, NVS_GPCR_hPY2, was analyzed in the positive analysis fitting direction relative to DMSO as the negative control and baseline of activity. […] Furthermore, this assay endpoint can be referred to as a primary readout, because the performed assay has only produced 1 assay endpoint. […]
(§2) Binding assays used specific radioligands (tritiated, iodinated) with non-radioactive competitive displacement ligands in agonist or antagonist protocols (as indicated) and various reference compounds and inhibitors to titrate specific binding to receptors and transporters. Most enzyme assays (CYPs, kinases, phosphatases, proteases, HDACs) used recombinant protein and specific substrates (fluorescence mostly, some colorimetric and radioactive) and inhibitors, followed by a biochemical separation of substrate and product. […]

[3] = target: human Orphanin, Opioid Related Nociceptin Receptor 1 (ORL1), OPRL1 (gene 4987) (UniProt P41146); experiment: NVS_GPCR_hORL1: NovaScreen (NVS) G Protein-Coupled Receptor Assay for human Orphanin, Opioid Related Nociceptin Receptor 1 (ORL1) (AID 2283283)
Method: as §1, with “NVS_GPCR_hORL1” for “NVS_GPCR_hPY2”, “HEK293” for “U937”, “plate.NVS_GPCR_hORL1” for “plate.NVS_GPCR_hPY2”, “NVS_GPCR_hORL1,” for “NVS_GPCR_hPY2,”
as §2

[4] = target: human Vasopressin 1A Receptor (V1A), AVPR1A (gene 552) (UniProt P37288); experiment: NVS_GPCR_hV1A: NovaScreen (NVS) G Protein-Coupled Receptor Assay for human Vasopressin 1A Receptor (V1A) (AID 2283284)
Outline: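 Cell-free radioligand displacement on human platelet preparations, 1.5 h incubation, filter-based scintillation counting. Chemicals first tested in duplicate at 25 uM; actives then run in concentration-response up to 50 uM, loss of signal fitted against DMSO.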

[5] = target: rat Serotonin, 5-Hydroxytryptamine Receptor 1 (5HT1), Non-Selective Binding, Htr1a (gene 24473) (UniProt P19327); experiment: NVS_GPCR_r5HT1_NonSelective: NovaScreen (NVS) G Protein-Coupled Receptor Assay for rat Serotonin, 5-Hydroxytryptamine Receptor 1 (5HT1), Non-Selective Binding (AID 2283286)
Method: (§3) NVS_GPCR_r5HT1_NonSelective is a biochemical, single-readout assay that uses extracted gene-proteins from Rat cortical membranes in a tissue-based cell-free assay. Measurements were taken 1 hour after chemical dosing in a 48-well plate.NVS_GPCR_r5HT1_NonSelective is one of one assay component(s) measured or calculated from the NVS_GPCR_r5HT1_NonSelective assay. It is designed to make measurements of radioligand binding, a form of binding reporter, as detected with scintillation counting signals by Filter-based radiodetection technology.Data from the assay component NVS_GPCR_r5HT1_NonSelective was analyzed into 1 assay endpoint. This assay endpoint, NVS_GPCR_r5HT1_NonSelective, was analyzed in the positive analysis fitting direction relative to DMSO as the negative control and baseline of activity. Using a type of binding reporter, loss-of-signal activity can be used to understand changes in the binding as they relate to the gene Htr1a. Furthermore, this assay endpoint can be referred to as a primary readout, because the performed assay has only produced 1 assay endpoint. To generalize the intended target to other relatable targets, this assay endpoint is annotated to the gpcr intended target family, where the subfamily is rhodopsin-like receptor. […]

[6] = test system: 5-hydroxytryptamine receptor 2C (pig); experiment: NVS_GPCR_p5HT2C: NovaScreen (NVS) G Protein-Coupled Receptor Assay for pig Serotonin, 5-Hydroxytryptamine Receptor 2C (5HT2C) (AID 2283288)
Method: as §3, with “NVS_GPCR_p5HT2C” for “NVS_GPCR_r5HT1_NonSelective”, “Pig choroid plexus” for “Rat cortical”, “plate.NVS_GPCR_p5HT2C” for “plate.NVS_GPCR_r5HT1_NonSelective”, “NVS_GPCR_p5HT2C,” for “NVS_GPCR_r5HT1_NonSelective,”, “HTR2C.” for “Htr1a.”

[7] = test system: guinea pig Atrionatriuretic Peptide Receptor A (ANPA), gene 100135578; experiment: NVS_GPCR_gANPA: NovaScreen (NVS) G Protein-Coupled Receptor Assay for guinea pig Atrionatriuretic Peptide Receptor A (ANPA) (AID 2283291)
Method: NVS_GPCR_gANPA is a biochemical, single-readout assay that uses extracted gene-proteins from Guinea pig cerebellar membranes in a tissue-based cell-free assay. Measurements were taken 1 hour after chemical dosing in a 96-well plate.NVS_GPCR_gANPA is one of one assay component(s) measured or calculated from the NVS_GPCR_gANPA assay. It is designed to make measurements of radioligand binding, a form of binding reporter, as detected with scintillation counting signals by Filter-based radiodetection technology.Data from the assay component NVS_GPCR_gANPA was analyzed into 1 assay endpoint. This assay endpoint, NVS_GPCR_gANPA, was analyzed in the positive analysis fitting direction relative to DMSO as the negative control and baseline of activity. Using a type of binding reporter, loss-of-signal activity can be used to understand changes in the binding as they relate to the gene Nppa. Furthermore, this assay endpoint can be referred to as a primary readout, because the performed assay has only produced 1 assay endpoint. To generalize the intended target to other relatable targets, this assay endpoint is annotated to the lyase intended target family, where the subfamily is guanylyl cyclase. […]

[8] = target: mouse Cholecystokinin, CCK2 Receptor (CCKB), Cckbr (gene 12426) (UniProt P56481); experiment: NVS_GPCR_mCKKBCentral: NovaScreen (NVS) G Protein-Coupled Receptor Assay for mouse Cholecystokinin, CCK2 Receptor (CCKB) (AID 2283293)
Outline: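 Radioligand displacement binding on mouse forebrain membranes, 2 h exposure, filter-based scintillation counting. Primary screen in duplicate at 25 uM; actives (e.g. ≥30% inhibition) retested in concentration-response up to 50 uM; loss of binding signal relative to DMSO.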

Sequence of rat Serotonin, 5-Hydroxytryptamine Receptor 1 (5HT1), Non-Selective Binding, Htr1a (gene 24473) (P19327 whole entry, looked up): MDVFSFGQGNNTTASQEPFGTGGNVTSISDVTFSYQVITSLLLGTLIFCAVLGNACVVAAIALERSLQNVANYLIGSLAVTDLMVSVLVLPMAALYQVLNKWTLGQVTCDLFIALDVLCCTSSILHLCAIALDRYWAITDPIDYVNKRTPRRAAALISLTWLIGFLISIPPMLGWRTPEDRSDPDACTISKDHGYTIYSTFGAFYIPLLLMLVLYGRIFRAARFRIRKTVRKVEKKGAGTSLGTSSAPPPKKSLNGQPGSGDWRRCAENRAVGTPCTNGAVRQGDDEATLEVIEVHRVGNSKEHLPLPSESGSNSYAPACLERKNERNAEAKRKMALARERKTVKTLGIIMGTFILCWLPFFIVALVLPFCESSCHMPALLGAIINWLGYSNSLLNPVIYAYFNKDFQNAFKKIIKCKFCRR
Sequence of Neuropeptide Y receptor type 2 (Homo sapiens) (P49146 whole entry, looked up): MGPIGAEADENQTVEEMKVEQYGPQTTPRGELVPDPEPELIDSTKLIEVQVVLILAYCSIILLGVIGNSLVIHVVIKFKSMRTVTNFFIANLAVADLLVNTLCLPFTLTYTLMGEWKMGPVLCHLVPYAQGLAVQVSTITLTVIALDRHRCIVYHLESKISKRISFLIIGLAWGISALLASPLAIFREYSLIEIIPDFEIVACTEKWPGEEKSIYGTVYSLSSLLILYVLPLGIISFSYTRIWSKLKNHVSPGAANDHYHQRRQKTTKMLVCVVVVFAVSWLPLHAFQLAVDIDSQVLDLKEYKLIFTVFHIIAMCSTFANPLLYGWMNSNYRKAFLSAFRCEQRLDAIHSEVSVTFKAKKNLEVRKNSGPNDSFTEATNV
Sequence of human Vasopressin 1A Receptor (V1A), AVPR1A (gene 552) (P37288 whole entry, looked up): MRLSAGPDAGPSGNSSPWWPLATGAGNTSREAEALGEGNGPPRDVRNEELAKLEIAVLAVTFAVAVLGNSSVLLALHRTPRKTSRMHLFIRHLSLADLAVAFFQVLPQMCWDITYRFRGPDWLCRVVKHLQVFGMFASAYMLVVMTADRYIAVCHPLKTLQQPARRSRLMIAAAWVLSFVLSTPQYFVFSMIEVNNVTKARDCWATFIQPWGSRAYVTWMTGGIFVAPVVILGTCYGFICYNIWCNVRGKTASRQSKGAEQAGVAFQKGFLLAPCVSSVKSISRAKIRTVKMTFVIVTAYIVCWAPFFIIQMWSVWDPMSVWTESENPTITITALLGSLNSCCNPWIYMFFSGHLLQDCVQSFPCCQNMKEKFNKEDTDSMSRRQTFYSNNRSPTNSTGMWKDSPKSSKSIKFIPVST
Sequence of mouse Cholecystokinin, CCK2 Receptor (CCKB), Cckbr (gene 12426) (P56481 whole entry, looked up): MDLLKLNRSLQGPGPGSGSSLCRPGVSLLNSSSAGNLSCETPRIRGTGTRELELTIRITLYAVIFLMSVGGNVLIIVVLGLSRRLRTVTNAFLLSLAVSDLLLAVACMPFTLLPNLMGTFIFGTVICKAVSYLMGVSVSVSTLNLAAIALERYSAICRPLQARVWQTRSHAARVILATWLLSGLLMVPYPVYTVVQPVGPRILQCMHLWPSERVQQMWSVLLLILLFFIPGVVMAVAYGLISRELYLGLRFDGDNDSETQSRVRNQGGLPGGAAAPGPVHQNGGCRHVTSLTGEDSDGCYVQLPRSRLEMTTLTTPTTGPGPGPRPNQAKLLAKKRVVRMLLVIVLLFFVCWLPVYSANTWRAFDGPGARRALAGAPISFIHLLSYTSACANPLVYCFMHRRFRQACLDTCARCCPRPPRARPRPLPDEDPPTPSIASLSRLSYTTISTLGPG
Sequence of human Orphanin, Opioid Related Nociceptin Receptor 1 (ORL1), OPRL1 (gene 4987) (P41146 whole entry, looked up): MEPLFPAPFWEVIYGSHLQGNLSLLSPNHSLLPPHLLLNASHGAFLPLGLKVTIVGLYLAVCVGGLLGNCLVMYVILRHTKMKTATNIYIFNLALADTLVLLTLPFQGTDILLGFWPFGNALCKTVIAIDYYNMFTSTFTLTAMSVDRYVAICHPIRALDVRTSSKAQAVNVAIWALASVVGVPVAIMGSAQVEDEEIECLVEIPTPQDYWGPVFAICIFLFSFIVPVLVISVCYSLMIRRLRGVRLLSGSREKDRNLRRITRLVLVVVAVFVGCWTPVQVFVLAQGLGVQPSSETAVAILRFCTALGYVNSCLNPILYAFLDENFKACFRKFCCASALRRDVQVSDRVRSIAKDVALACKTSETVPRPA
Sequence of human Purinergic Receptor P2Y, P2RY1 (gene 5028) (P47900 whole entry, looked up): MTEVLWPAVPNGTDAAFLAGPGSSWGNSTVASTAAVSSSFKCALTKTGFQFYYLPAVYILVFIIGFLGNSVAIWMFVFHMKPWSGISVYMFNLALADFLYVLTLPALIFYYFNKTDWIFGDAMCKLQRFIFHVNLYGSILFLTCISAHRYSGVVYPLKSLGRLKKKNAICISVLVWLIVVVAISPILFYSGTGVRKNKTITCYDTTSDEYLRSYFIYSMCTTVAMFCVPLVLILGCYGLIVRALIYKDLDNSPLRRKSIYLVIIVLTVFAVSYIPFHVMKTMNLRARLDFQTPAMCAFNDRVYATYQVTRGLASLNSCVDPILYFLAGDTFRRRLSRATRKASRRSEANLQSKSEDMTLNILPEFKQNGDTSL

## COc1nc(C)nc(NC(=O)NS(=O)(=O)c2ccccc2CCC(F)(F)F)n1
[1]
  outcome: inactive

## CNC(=S)S
[2]
  outcome: inactive
[3]
  AC50: 40.3 µM (active)

## CCOc1cc(Oc2ccc(C(F)(F)F)cc2Cl)ccc1[N+](=O)[O-]
[4]
  outcome: inactive

## CN(C)C(=S)SSC(=S)N(C)C
[5]
  outcome: inactive

## CCCCNC(=O)OCC#CI
[5]
  outcome: inactive

## CON(C)C(=O)Nc1ccc(Cl)c(Cl)c1
[6]
  AC50: 25 µM (active)

## C=CCC1=C(C)C(OC(=O)C2C(C=C(C)C)C2(C)C)CC1=O (stereo unspecified)
[6]
  outcome: inactive

## COC(=O)C=C(C)OP(=O)(OC)OC
[7]
  outcome: inactive

## Fc1ccc(Oc2ccnc3cc(Cl)cc(Cl)c23)cc1
[7]
  outcome: inactive

## C#CCOS(=O)OC1CCCCC1Oc1ccc(C(C)(C)C)cc1 (stereo unspecified)
[8]
  outcome: inactive
